For some of these results: Potency and affinity values are given separately.
Legend:
Set-up in all cases: scale not given: direction of the effect not stated beside the values
[1] = target: Protein translocase subunit SecA (Escherichia coli (strain K12)) (UniProt P10408); assay: Assay to Identify E. coli SecA ATPase Inhibitors; format: functional; conditions: 30 µM
[2] = target: T1, Ubiquitin-activating enzyme e1, putative (Leishmania donovani (strain BPK282A1)) (UniProt E9BSI1); assay: Leishmania donovani Ubiquitin Activating Enzyme (LdE1); format: functional; conditions: 30 µM
T1 sequence (whole entry): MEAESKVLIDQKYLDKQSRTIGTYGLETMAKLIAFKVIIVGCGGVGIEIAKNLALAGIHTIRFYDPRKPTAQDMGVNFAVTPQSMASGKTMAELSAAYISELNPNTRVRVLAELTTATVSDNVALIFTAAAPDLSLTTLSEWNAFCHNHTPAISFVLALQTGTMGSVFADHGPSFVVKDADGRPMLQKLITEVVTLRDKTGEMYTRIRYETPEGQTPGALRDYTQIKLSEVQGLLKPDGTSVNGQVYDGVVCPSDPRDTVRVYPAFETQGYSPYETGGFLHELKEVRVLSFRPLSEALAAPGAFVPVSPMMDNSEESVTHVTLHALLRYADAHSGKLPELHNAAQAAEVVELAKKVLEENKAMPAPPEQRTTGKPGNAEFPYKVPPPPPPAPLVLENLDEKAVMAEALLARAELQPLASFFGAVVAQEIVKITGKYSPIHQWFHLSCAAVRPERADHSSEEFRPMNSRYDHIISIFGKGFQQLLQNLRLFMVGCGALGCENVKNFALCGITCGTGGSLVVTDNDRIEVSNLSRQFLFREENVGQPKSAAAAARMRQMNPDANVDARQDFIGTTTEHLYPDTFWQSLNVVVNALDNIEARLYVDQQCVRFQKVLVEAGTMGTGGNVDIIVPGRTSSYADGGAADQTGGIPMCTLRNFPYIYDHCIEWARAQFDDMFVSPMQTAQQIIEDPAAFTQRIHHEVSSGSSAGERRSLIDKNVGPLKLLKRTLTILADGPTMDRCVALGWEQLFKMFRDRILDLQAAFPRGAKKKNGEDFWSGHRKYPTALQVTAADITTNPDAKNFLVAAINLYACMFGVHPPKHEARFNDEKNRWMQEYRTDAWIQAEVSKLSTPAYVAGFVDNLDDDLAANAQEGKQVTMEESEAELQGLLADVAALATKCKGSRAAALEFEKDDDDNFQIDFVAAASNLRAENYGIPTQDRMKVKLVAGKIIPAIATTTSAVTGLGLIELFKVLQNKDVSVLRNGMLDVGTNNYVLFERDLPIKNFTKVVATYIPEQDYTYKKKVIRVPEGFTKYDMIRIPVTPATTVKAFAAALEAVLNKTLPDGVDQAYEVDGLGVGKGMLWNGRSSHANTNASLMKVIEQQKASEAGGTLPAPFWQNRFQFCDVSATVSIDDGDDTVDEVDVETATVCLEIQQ

[3] = target: AMP-activated protein kinase, AMPK (Homo sapiens) (UniProt P54646+O43741+P54619+Q9UGJ0+Q9Y478+Q13131+Q9UGI9); assay: AMP-dependent Kinase enzyme assay. An in vitro enzyme assay that detects ADP turnover that is directly proportional to AMPK activity. This uses naive AMPK that is activated during the assay with MK-8722; format: functional; conditions: 30 µM
[4] = target: Sialic acid-binding Ig-like lectin 9 (Homo sapiens) (UniProt Q9Y336); assay: Hs-Siglec9 ALPHAscreen SOP 20170721; conditions: 10 µM
Trypanosoma cruzi = assay: Trypanosoma cruzi phosphomannomutase and mannose-1-phosphate guanylyltransferase assay; format: functional; conditions: 10 µM
[5] = target: T2, Arginase-2, mitochondrial (Homo sapiens) (UniProt P78540); assay: in vitro enzyme assay to detect the production of urea directly proportional to the activity of Arginase II; format: functional; conditions: 33.3 µM; further: in the data most compounds retested in dose-response had high values
T2 sequence (whole entry): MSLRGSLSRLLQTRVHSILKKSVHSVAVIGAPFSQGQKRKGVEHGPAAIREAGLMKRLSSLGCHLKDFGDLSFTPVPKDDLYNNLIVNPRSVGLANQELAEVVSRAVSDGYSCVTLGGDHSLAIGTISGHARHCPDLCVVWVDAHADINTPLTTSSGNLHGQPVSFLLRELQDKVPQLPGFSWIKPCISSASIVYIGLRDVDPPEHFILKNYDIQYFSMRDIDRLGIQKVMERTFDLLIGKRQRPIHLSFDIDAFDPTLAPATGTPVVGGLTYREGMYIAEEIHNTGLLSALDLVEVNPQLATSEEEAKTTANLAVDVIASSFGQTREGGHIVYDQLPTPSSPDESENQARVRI

[6] = target: T3, Proteasome subunit beta (Trypanosoma cruzi) (UniProt O96673); assay: Trypanosoma cruzi proteasome chymotrypsin-like activity (TcProtChymo) assay.; further: in the data most compounds retested in dose-response had high values; format: functional; conditions: 9.37 µM
T3 sequence (whole entry): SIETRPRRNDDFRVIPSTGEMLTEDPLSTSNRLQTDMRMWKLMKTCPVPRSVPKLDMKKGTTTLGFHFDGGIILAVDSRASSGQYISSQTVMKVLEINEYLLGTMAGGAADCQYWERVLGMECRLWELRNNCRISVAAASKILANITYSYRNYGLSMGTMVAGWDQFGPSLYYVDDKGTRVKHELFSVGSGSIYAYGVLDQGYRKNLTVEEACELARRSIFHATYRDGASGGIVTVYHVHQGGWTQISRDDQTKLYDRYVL

Homo sapiens = organism: Homo sapiens; assay: To identify inhibition of the IFN signalling (Jak-Stat) pathway via expression of an eGFP reporter gene under the control of an IFN-stimulated response element (ISRE) containing MxA promoter.; format: functional; conditions: 30 µM
[7] = target: T4, Tyrosyl-tRNA synthetase, putative (Trypanosoma cruzi (strain CL Brener)) (UniProt Q4DSP6); assay: Trypanosoma cruzi tyrosyl tRNA synthetase (TcYRS) _High Tyrosine SOP; format: functional; conditions: 30 µM; further: in the data most compounds retested in dose-response had high values
T4 sequence (whole entry): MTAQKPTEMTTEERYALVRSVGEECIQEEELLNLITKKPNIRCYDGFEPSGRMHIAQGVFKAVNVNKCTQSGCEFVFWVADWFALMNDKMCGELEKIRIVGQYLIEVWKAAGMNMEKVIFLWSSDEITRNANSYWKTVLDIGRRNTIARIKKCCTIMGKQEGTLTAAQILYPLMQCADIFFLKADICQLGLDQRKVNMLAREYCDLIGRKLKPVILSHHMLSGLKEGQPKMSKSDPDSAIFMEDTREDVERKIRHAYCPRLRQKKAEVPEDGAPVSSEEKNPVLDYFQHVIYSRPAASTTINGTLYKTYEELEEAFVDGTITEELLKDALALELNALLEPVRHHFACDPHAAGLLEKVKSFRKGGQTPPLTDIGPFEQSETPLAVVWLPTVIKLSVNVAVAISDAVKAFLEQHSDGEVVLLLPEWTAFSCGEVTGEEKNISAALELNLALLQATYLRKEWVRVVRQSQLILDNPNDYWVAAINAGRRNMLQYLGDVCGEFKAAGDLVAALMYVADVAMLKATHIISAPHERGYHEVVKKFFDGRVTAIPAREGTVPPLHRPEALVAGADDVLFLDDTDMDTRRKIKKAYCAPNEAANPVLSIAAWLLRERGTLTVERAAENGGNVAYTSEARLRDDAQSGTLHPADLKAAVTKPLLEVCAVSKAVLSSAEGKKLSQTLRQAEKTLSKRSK

[8] = target: T4, Tyrosyl-tRNA synthetase, putative (Trypanosoma cruzi (strain CL Brener)); assay: Trypanosoma cruzi tyrosyl tRNA synthetase (TcYRS) SOP; format: functional; conditions: 30 µM
[9] = target: Chromo domain-containing protein 1 (Saccharomyces cerevisiae (strain ATCC 204508 / S288c) (Baker's yeast)) (UniProt P32657); assay: ScCHD-1 Enzyme Inhibition Assay; format: functional; conditions: 30 µM; further: in the data most compounds retested in dose-response had high values
Chain of Chromo domain-containing protein 1 (Saccharomyces cerevisiae (strain ATCC 204508 / S288c) (Baker's yeast)) (P32657 whole entry, the tested form may be a part): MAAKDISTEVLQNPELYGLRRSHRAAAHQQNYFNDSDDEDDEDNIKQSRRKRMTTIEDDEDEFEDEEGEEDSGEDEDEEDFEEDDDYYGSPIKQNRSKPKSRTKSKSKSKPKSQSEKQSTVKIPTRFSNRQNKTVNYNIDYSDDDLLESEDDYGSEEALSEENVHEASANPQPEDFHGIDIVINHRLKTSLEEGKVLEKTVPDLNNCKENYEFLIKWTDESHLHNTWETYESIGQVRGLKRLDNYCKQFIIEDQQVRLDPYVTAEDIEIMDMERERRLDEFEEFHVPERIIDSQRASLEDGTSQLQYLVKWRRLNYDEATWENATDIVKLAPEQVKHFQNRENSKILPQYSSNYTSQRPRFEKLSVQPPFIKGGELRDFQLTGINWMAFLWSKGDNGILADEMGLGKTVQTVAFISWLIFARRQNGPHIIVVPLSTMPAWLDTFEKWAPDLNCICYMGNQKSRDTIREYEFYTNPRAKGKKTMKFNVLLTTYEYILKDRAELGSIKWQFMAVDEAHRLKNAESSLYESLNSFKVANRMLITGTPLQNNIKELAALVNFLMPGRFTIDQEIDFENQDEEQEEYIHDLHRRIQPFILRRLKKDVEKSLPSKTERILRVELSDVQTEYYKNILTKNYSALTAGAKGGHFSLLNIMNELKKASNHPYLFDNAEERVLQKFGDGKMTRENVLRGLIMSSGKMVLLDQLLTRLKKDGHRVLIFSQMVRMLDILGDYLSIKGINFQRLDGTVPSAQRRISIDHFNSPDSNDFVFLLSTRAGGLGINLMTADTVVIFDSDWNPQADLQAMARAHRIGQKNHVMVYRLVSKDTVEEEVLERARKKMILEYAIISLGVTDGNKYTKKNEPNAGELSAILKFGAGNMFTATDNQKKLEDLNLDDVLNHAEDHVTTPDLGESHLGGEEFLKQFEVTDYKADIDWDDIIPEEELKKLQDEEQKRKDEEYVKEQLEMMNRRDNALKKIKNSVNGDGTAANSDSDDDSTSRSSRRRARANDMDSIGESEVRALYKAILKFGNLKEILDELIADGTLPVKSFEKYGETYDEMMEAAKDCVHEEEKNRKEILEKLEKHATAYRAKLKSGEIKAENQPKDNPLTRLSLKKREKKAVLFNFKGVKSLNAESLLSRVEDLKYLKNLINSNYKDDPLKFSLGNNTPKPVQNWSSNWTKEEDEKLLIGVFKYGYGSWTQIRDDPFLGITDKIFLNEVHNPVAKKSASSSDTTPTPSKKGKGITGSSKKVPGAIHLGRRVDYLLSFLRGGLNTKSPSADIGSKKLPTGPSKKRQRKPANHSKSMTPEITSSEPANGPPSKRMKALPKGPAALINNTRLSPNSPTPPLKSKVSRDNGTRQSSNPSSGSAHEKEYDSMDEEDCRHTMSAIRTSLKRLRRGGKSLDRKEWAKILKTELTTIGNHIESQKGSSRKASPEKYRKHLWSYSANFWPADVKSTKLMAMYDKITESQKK

Chain of Protein translocase subunit SecA (Escherichia coli (strain K12)) (P10408 whole entry): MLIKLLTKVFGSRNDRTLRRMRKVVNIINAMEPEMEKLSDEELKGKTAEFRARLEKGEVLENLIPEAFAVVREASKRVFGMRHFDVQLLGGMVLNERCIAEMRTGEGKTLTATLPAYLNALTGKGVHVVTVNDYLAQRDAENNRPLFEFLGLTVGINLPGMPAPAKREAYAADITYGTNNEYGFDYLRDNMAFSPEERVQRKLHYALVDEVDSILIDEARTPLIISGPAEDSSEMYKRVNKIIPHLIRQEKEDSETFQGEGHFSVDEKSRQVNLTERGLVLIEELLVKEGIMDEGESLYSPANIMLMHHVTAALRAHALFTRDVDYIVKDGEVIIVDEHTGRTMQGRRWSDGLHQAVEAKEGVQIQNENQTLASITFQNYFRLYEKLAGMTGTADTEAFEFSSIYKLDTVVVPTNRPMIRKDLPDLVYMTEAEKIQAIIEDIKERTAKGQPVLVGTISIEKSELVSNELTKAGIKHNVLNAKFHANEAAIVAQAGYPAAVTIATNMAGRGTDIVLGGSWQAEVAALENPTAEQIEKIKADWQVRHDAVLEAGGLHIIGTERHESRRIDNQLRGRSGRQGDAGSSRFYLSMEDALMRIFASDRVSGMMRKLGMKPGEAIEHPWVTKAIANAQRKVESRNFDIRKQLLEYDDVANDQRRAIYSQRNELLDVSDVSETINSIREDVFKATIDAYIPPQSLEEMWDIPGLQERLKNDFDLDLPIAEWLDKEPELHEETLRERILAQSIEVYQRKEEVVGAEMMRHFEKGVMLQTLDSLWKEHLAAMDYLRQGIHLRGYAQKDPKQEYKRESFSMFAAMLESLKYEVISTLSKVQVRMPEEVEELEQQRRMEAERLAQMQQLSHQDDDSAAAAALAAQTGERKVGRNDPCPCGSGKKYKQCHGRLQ
Chain of Sialic acid-binding Ig-like lectin 9 (Homo sapiens) (Q9Y336 whole entry): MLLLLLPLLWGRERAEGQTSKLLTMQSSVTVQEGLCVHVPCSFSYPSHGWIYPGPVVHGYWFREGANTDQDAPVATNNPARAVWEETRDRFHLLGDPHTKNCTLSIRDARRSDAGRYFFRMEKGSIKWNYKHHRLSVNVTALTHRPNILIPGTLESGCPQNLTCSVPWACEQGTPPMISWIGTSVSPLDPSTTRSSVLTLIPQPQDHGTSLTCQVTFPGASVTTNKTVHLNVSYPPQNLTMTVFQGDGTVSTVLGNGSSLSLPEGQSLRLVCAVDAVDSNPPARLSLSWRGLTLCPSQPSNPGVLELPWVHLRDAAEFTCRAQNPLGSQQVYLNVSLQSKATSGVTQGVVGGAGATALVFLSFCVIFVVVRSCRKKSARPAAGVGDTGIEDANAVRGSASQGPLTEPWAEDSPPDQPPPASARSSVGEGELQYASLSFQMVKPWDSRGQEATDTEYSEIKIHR

Row | SMILES | Percent Effect [1] | Percent Effect [2] | Percent Effect [3] | Percent Effect [4] | Percent Effect (Trypanosoma cruzi) | Percent Effect [5] | Percent Effect [6] | Percent Effect (Homo sapiens) | Percent Effect [7] | Percent Effect [8] | Percent Effect [9]
1 | CCn1cc(CN(C)S(=O)(=O)c2cc(Cl)ccc2Cl)cn1 | -0.942% | 14.7% | -0.125% | -2.27% | -6.09% | -8.98% | 15.9% | 2.3% | 0% | 7.69% | -9.05%
2 | Cc1ccc(Cn2ccc(NS(C)(=O)=O)n2)cc1 | -6.83% | 5.2% | -4.69% | -0.383% | -2.46% | -5.52% | 9.32% | -2.78% | 3.23% | 13.6% | 1.11%
3 | Cc1nc(CN2CCC(CNC(=O)Nc3ccccn3)CC2)oc1C | -6.4% | 2.7% | -0.75% | -0.537% | -1.27% | -0.744% | -1.46% | -2.29% | 4.3% | 11.1% | -2.16%
4 | Cc1cccc(NC2CCN(C(=O)Nc3cc(C)on3)CC2)n1 | -3.9% | 12.7% | -3.67% | 8.79% | 5.57% | 0.76% | 1.39% | -22.6% | 4.43% | 16.5% | -8.82%
5 | COCC(=O)N1Cc2cnc(Cc3ccc(OC)cc3)nc2C1 | -5.39% | 5.48% | -2.68% | -3.21% | 0.392% | 3.64% | 10.3% | 1.33% | 8.6% | 15% | -4.76%
6 | c1cc(CN2CCCC(c3noc(C4CC4)n3)C2)no1 (stereo not given) | 0.187% | -5.41% | -9.37% | 9.04% | 4.25% | -6.41% | 4.32% | 20.7% | 3.45% | 6.17% | -4.15%
7 | CCC1CCCCCN1C(=O)c1nnc2ccccc2c1N (stereo not given) | -4.89% | 2.63% | 3.98% | -3.48% | -2.82% | 0% | 9.11% | 7.13% | 0% | 2.6% | -1.43%
8 | c1ccc2oc(CCCN3CCOC(Cn4cccn4)C3)nc2c1 (stereo not given) | -3.85% | 5.2% | 0.772% | 0.668% | 6.56% | -3.16% | 0.889% | 7.24% | 0% | 7.06% | 5.28%
9 | COCC(c1cccc(C(F)(F)F)c1)N(C)C(=O)c1cc(C)no1 (stereo not given) | -0.889% | 13.2% | 1.05% | -2.93% | 0.564% | 4.98% | 6.68% | 10.2% | 1.47% | 19.5% | -12.2%
10 | CCCOCC(=O)NS(=O)(=O)c1ccc2c(c1)OCCCO2 | -8.22% | 0% | 0.981% | -3.65% | -6.07% | 0% | -0.423% | 13.9% | -2.46% | -6.17% | 1.45%
11 | CS(=O)(=O)NC[C@]12COC[C@H]1CN(C(=O)c1ccoc1)C2 | -3.11% | 7.79% | 7.55% | 7.59% | -1.87% | 4.52% | 10.6% | 21.3% | 5.29% | 11.5% | -4.91%
12 | CS(=O)(=O)CC(=O)N1C[C@@H]2COC[C@]2(c2nnc(C3CC3)o2)C1 | -5.11% | 21.3% | -7.29% | -4.69% | 3.86% | -53.9% | 14% | 19.8% | 3.12% | 22.5% | -11.9%
13 | Cc1cc(C)c(OCC(=O)NS(=O)(=O)c2cccnc2)c(C)c1 | -3.5% | 21.1% | -5.54% | 1.96% | 3.95% | -0.766% | 16% | 6.77% | 10.3% | 24.4% | -14%
14 | COc1ccc(CNC(=O)c2nn(C)c3c2CS(=O)(=O)CC3)cc1OC | -1.94% | 6.67% | 4.43% | 3.41% | -2.16% | -11.8% | 14.8% | 5.39% | 3.17% | 17.9% | -9.43%
15 | O=C(c1ccccn1)N1Cc2nccn2CC(COc2cccnc2)C1 (stereo not given) | 0.812% | 13.3% | 0.132% | 2.56% | -0.193% | -54.7% | 4.96% | 20.5% | 4.17% | 15% | -4.96%
16 | Cc1nc(CC(=O)N2CCCCC2c2ccn3ccnc3n2)cs1 (stereo not given) | -1.88% | -4.05% | 11.6% | 4.95% | -1.78% | -3.02% | 12.6% | 7.12% | -1.07% | 1.3% | -15.1%
17 | CNc1cc(C2CCCN2Cc2ccccc2OCC(=O)O)ccn1 (stereo not given) | -3.95% | 1.35% | 11.6% | 2.57% | -3.16% | 0.232% | 2.34% | 4.49% | 5.38% | 9.09% | -8.55%
18 | CS(=O)(=O)NCC(=O)N1CCCC1c1noc(C2CC2)n1 (stereo not given) | -3.88% | 16% | -6.02% | 25.8% | 4.19% | 41.1% | 5.58% | 0.475% | 4.92% | 13.6% | -6.99%
19 | CC(=O)c1cccc(OCCCC(=O)N(C)Cc2cccc(O)c2)c1 | -2.9% | 2.7% | 5.1% | 4.56% | 0.193% | 4.29% | 3.28% | 8.19% | -0.529% | 0% | -3.66%
20 | COC[C@H]1CCC[C@]12CN(CCc1ccccc1)CCO2 | 0.0327% | 12% | 1.6% | 2.89% | -5.5% | -8.28% | 19.8% | 4.65% | 1.06% | 2.56% | -6.74%

From ChEMBL document CHEMBL3988442, “University of Dundee, Small-Polar-MMV Screening Library” (2021)
